Results published in ChEMBL document CHEMBL2218924, “A broad activity screen in support of a chemogenomic map for kinase signalling research and drug discovery” (Biochem J, 2013).

What was measured:
[1] = target: T1, Ephrin type-B receptor 1 (Homo sapiens) (UniProt P54762); conditions: at 10 µM
T1 sequence (whole entry): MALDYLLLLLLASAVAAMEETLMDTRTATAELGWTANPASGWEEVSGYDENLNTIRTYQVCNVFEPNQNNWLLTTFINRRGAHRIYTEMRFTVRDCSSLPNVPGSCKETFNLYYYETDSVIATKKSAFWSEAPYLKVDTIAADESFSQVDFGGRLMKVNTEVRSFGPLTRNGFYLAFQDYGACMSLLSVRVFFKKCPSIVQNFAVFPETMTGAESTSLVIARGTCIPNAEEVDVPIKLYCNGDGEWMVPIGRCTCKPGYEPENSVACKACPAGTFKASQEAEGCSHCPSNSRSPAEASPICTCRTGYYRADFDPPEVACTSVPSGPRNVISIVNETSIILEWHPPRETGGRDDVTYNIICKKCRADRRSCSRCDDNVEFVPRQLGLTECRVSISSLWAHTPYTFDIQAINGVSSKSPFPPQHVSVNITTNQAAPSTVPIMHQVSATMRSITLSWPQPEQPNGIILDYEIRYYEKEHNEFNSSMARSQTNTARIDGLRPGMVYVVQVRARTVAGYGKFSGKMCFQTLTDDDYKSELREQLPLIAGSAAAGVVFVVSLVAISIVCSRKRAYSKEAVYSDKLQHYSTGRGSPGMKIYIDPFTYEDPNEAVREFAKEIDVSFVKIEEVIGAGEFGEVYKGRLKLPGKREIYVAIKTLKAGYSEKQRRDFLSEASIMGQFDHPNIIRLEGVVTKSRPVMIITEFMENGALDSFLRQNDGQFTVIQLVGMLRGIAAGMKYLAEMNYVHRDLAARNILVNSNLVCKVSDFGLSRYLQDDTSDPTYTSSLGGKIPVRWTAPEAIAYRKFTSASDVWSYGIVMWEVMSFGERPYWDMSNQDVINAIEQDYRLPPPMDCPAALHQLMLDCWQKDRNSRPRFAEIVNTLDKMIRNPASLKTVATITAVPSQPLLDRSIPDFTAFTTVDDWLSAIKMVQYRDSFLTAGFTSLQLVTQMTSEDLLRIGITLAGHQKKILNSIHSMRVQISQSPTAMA

[2] = target: T2, Ephrin type-B receptor 2 (Homo sapiens) (UniProt P29323); conditions: at 1 µM
T2 sequence (whole entry): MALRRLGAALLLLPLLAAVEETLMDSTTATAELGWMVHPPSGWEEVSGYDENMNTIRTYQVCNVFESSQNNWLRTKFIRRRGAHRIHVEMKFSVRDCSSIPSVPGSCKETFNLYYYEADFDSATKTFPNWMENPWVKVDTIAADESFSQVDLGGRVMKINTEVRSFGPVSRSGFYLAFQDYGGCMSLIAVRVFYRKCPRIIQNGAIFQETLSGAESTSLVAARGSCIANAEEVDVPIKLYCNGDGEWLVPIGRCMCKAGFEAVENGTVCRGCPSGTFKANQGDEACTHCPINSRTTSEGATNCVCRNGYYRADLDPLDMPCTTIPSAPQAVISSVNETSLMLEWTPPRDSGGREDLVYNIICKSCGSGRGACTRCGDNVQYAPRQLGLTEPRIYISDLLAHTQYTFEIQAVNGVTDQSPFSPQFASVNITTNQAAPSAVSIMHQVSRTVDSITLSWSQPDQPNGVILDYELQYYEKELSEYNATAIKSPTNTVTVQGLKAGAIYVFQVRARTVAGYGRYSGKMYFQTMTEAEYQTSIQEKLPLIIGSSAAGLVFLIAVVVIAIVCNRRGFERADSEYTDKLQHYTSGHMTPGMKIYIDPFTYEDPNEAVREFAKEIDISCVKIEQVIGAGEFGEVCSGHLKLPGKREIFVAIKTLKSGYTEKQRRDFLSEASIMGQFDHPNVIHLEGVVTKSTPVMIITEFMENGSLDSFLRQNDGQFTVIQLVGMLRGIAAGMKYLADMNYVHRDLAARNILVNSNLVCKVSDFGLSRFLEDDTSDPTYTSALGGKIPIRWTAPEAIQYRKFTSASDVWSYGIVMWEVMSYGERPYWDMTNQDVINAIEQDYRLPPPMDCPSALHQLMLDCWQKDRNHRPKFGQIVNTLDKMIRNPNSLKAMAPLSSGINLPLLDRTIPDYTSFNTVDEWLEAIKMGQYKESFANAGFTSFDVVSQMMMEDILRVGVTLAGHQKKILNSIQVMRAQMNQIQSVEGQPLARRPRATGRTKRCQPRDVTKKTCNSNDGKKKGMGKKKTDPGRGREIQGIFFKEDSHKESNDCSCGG

[3] = target: T2, Ephrin type-B receptor 2 (Homo sapiens); conditions: at 10 µM
[4] = target: T3, Ephrin type-B receptor 3 (Homo sapiens) (UniProt P54753); conditions: at 1 µM
T3 sequence (whole entry): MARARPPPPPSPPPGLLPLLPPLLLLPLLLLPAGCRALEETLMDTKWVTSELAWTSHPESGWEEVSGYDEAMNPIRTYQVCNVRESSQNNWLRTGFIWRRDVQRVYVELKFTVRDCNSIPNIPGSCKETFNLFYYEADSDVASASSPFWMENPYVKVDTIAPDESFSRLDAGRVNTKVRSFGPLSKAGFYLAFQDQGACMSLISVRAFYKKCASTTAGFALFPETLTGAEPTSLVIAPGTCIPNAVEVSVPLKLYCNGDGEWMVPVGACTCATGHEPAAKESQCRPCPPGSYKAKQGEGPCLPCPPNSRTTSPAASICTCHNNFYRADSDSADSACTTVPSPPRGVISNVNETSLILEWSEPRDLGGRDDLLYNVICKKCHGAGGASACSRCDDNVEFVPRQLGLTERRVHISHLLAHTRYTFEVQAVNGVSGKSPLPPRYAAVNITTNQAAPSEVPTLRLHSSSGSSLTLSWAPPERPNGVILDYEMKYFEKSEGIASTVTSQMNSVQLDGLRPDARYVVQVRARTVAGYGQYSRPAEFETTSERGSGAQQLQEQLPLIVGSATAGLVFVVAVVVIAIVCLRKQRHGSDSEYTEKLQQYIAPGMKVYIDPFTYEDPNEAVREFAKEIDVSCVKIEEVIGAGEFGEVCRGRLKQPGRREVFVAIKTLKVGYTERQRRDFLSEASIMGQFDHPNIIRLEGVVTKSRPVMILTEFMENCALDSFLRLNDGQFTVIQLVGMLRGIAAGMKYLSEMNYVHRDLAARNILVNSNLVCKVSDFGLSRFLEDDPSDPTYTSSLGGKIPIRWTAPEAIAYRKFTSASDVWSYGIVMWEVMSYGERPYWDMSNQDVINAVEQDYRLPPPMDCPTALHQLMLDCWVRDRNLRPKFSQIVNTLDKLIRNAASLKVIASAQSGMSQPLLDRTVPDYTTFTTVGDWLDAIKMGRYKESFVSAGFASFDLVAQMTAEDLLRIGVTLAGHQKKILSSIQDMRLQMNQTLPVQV

[5] = target: T3, Ephrin type-B receptor 3 (Homo sapiens); conditions: at 10 µM
[6] = target: T4, Ephrin type-B receptor 4 (Homo sapiens) (UniProt P54760); conditions: at 1 µM
T4 sequence (whole entry): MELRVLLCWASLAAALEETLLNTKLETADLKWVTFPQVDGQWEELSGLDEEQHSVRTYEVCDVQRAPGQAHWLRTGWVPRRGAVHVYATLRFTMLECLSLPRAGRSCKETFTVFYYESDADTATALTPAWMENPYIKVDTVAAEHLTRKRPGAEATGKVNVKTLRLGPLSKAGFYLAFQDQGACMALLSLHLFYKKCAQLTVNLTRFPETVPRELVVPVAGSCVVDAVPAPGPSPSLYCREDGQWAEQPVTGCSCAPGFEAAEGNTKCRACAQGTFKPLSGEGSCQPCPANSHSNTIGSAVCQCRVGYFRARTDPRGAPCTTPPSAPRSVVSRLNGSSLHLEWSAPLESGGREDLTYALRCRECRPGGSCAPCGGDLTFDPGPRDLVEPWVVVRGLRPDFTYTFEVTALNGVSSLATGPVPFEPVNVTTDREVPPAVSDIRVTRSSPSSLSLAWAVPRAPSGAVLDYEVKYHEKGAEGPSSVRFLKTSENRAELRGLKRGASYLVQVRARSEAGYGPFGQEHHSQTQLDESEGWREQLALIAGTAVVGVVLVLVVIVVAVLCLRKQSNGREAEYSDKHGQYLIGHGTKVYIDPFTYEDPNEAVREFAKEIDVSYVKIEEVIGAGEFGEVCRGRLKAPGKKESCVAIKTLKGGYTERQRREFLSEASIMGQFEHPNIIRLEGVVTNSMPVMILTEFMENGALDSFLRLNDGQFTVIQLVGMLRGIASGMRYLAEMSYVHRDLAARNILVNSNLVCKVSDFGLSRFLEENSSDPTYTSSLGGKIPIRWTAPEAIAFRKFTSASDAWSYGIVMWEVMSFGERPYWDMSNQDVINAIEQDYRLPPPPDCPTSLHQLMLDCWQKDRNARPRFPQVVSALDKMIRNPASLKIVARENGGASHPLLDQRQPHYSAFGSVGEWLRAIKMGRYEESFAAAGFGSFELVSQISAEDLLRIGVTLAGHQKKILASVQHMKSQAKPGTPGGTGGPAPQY

[7] = target: T4, Ephrin type-B receptor 4 (Homo sapiens); conditions: at 10 µM
[8] = target: Receptor tyrosine-protein kinase erbB-4 (Homo sapiens) (UniProt Q15303); conditions: at 1 µM
[9] = target: Receptor tyrosine-protein kinase erbB-4 (Homo sapiens) (UniProt Q15303); conditions: at 10 µM
[10] = target: Focal adhesion kinase 1 (Homo sapiens) (UniProt Q05397); conditions: at 1 µM
[11] = target: Focal adhesion kinase 1 (Homo sapiens) (UniProt Q05397); conditions: at 10 µM
[12] = target: Fibroblast growth factor receptor 1 (Homo sapiens) (UniProt P11362); conditions: at 1 µM
[13] = target: Fibroblast growth factor receptor 1 (Homo sapiens) (UniProt P11362); conditions: at 10 µM
[14] = target: Fibroblast growth factor receptor 2 (Homo sapiens) (UniProt P21802); conditions: at 1 µM
[15] = target: Fibroblast growth factor receptor 2 (Homo sapiens) (UniProt P21802); conditions: at 10 µM
[16] = target: Fibroblast growth factor receptor 3 (Homo sapiens) (UniProt P22607); conditions: at 1 µM
[17] = target: Fibroblast growth factor receptor 3 (Homo sapiens) (UniProt P22607); conditions: at 10 µM
[18] = target: Fibroblast growth factor receptor 4 (Homo sapiens) (UniProt P22455); conditions: at 1 µM
[19] = target: Fibroblast growth factor receptor 4 (Homo sapiens) (UniProt P22455); conditions: at 10 µM
[20] = target: Tyrosine-protein kinase Fer (Homo sapiens) (UniProt P16591); conditions: at 1 µM
Sequence of Tyrosine-protein kinase Fer (Homo sapiens) (P16591 whole entry, looked up): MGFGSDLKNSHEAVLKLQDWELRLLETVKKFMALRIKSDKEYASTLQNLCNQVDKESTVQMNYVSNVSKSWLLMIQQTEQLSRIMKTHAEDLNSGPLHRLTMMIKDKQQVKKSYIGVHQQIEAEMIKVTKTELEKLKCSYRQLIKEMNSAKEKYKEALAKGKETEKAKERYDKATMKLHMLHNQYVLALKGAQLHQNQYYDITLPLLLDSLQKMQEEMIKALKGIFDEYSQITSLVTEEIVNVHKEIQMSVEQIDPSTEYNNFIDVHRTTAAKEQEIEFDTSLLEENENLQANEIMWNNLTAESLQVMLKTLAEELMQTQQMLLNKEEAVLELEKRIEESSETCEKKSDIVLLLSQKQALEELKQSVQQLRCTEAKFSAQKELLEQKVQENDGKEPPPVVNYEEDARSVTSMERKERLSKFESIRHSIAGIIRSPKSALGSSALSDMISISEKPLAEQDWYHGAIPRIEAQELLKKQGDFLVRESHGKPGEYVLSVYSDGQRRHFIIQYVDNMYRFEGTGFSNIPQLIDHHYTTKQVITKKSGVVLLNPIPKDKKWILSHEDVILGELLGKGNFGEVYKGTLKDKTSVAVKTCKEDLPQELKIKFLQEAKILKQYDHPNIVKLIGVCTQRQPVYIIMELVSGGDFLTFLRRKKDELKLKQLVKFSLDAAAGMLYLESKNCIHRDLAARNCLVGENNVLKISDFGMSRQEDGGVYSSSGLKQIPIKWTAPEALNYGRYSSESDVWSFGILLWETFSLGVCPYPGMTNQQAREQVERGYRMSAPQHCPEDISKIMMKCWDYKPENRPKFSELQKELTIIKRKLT

Sequence of Receptor tyrosine-protein kinase erbB-4 (Homo sapiens) (Q15303 whole entry): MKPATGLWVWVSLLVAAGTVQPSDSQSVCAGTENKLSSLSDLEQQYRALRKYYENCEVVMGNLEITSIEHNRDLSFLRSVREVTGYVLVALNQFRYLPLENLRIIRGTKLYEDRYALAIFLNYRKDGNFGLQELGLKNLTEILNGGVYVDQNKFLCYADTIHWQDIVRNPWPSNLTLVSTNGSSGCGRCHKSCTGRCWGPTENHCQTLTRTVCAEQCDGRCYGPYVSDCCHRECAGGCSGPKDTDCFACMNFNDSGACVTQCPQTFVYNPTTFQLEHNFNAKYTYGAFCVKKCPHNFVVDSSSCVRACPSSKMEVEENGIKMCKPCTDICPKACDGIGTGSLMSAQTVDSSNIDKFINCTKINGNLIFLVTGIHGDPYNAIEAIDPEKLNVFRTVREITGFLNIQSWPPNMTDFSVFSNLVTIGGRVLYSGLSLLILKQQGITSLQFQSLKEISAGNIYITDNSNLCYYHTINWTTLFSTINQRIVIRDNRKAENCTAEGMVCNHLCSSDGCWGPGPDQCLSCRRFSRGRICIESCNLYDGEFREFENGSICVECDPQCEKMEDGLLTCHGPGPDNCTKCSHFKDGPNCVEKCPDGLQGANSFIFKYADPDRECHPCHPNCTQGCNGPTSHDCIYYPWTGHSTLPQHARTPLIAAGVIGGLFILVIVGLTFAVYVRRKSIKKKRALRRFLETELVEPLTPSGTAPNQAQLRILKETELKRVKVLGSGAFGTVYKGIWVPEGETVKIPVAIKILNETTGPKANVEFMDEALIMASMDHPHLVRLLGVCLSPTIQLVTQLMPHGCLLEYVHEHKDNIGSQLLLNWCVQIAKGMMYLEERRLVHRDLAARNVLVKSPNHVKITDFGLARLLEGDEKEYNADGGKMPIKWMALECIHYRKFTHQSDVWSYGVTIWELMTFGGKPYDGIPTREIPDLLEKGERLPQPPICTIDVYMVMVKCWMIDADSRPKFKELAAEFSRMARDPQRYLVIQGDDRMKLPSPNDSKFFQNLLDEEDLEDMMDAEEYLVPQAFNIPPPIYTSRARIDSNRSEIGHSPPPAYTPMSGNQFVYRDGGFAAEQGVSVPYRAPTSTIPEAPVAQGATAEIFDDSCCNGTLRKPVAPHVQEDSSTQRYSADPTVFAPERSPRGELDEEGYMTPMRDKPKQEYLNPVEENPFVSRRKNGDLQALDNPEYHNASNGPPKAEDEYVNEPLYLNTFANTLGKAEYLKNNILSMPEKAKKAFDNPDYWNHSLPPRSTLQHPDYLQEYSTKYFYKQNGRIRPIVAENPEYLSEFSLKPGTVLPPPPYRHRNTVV
Sequence of Fibroblast growth factor receptor 3 (Homo sapiens) (P22607 23-806 limits assumed): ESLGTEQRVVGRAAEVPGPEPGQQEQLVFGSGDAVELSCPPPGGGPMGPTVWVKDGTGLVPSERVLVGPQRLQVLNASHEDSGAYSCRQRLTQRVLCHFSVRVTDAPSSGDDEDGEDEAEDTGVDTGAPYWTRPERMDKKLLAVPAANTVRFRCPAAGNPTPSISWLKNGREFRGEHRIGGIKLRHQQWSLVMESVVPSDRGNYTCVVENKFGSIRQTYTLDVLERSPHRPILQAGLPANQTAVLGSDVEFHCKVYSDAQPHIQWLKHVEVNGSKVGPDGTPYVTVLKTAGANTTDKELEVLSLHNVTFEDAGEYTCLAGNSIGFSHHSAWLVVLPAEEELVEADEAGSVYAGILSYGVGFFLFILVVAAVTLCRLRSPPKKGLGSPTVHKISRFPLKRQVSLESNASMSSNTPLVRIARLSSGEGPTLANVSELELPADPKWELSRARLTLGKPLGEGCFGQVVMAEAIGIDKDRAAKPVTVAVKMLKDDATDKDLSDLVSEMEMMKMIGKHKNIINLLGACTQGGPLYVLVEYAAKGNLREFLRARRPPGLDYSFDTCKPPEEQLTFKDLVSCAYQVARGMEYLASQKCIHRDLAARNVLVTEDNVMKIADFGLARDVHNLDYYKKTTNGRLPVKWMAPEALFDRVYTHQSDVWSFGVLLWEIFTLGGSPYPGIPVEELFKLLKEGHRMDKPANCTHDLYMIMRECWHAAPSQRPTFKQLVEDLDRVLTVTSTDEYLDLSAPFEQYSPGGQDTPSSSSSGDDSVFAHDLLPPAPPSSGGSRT
Sequence of Fibroblast growth factor receptor 4 (Homo sapiens) (P22455 22-802 limits assumed): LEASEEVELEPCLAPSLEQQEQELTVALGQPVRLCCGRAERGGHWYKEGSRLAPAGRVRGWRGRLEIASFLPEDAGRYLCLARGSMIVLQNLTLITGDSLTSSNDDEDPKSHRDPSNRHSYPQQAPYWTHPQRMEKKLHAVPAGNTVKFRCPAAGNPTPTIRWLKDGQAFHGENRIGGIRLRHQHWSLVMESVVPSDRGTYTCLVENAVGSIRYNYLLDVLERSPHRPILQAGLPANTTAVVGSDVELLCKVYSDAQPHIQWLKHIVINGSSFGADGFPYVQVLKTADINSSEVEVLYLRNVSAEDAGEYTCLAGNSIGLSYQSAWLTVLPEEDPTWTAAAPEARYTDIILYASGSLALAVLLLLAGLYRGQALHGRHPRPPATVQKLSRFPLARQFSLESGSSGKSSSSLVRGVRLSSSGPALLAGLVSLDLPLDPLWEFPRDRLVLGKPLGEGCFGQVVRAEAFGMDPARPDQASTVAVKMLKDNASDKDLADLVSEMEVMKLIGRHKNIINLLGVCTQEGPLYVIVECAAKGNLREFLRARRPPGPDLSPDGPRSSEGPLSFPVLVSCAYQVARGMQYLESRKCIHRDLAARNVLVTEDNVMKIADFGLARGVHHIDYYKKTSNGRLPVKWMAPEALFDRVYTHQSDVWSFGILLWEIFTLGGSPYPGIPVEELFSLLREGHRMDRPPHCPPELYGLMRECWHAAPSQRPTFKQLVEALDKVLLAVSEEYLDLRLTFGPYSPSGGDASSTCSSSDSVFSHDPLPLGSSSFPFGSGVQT
Sequence of Fibroblast growth factor receptor 1 (Homo sapiens) (P11362 22-822 limits assumed): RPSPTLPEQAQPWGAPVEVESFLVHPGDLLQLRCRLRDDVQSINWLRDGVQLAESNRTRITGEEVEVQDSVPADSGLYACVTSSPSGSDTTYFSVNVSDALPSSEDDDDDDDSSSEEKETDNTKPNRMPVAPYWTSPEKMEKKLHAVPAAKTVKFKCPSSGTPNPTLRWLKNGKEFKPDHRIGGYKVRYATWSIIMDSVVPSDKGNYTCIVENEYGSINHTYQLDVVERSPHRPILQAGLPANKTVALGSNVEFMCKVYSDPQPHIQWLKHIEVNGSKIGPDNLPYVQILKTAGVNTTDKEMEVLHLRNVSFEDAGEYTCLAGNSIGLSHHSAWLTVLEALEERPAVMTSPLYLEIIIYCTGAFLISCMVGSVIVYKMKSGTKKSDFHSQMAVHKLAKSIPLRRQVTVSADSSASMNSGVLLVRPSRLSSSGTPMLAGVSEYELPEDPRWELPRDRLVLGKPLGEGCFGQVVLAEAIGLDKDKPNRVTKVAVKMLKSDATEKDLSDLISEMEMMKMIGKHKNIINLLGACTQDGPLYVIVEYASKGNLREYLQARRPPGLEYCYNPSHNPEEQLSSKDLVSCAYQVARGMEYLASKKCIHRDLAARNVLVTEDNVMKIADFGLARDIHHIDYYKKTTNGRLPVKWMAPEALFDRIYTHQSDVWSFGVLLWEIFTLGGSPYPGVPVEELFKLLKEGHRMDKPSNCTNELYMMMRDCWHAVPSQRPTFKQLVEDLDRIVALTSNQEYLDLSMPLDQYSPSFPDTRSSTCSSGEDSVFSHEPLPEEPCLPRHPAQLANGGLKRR

Structure (SMILES) | residual activity [1] [%] | residual activity [2] [%] | residual activity [3] [%] | residual activity [4] | residual activity [5] [%] | residual activity [6] [%] | residual activity [7] [%] | residual activity [8] [%] | residual activity [9] [%] | residual activity [10] [%] | residual activity [11] [%] | residual activity [12] [%] | residual activity [13] [%] | residual activity [14] [%] | residual activity [15] [%] | residual activity [16] [%] | residual activity [17] [%] | residual activity [18] [%] | residual activity [19] [%] | residual activity [20] [%]
C[S+]([O-])c1ccc(-c2nc(-c3ccc(F)cc3)c(-c3ccncc3)[nH]2)cc1 (stereo unspecified) | 56 | 101 | 61 | 114% (inactive) | 105 | 107 | 41 | 115 | 82 | 125 | 115 | 142 | 90 | 99 | 81 | 115 | 99 | 110 | 97 | 107
CCn1cnc2c(Nc3cccc(Cl)c3)nc(N[C@@H]3CCCC[C@@H]3N)nc21 | 1 | 56 | 0 | – | – | 51 | 9 | 83 | 68 | 53 | 12 | 76 | 11 | – | 34 | 113 | 53 | 118 | 79 | 85
O=C1c2ccccc2-c2nc3nnnn3nc21 | – | – | 138 | 108% (inactive) | 133 | 118 | 115 | 106 | – | – | – | 113 | 81 | 118 | 135 | 125 | 132 | 118 | 106 | 112
COc1cc(OC)c(/C=C2\C(=O)Nc3ccccc32)c(OC)c1 | 88 | – | – | 124% (inactive) | 107 | 86 | 82 | – | 106 | 92 | 81 | 107 | 88 | 102 | 90 | – | – | – | – | 97
COC(=O)[C@@]1(O)C[C@H]2O[C@]1(C)n1c3ccccc3c3c4c(c5c6ccccc6n2c5c31)C(=O)NC4 | 4 | 114 | 55 | 110% (inactive) | 100 | 71 | 22 | 64 | 19 | 39 | 5 | 10 | 11 | 20 | 2 | 17 | 2 | 88 | 36 | 2
N/C(=N\[N+](=O)[O-])N/N=C\c1ccc(-c2cccc([N+](=O)[O-])c2)o1 | – | – | – | – | – | 90 | 90 | 100 | 88 | – | – | – | – | – | 92 | 95 | 92 | – | – | –
O=C1Nc2ccc3ncsc3c2/C1=C/c1c[nH]cn1 | 9 | 87 | 29 | 120% (inactive) | 131 | 79 | 29 | 88 | 102 | 73 | 13 | 9 | 1 | 18 | 3 | 19 | 9 | 112 | 84 | –
CN[C@@H]1C[C@H]2O[C@@](C)([C@@H]1OC)n1c3ccccc3c3c4c(c5c6ccccc6n2c5c31)C(=O)NC4 | – | – | – | – | 131 | 79 | – | – | – | – | – | – | – | – | – | – | – | – | – | –
COc1cc2ncnc(Nc3ccc(OCc4ccccc4)cc3)c2cc1OC | 106 | 118 | 114 | 117% (inactive) | 100 | 117 | 132 | – | – | 136 | 81 | 88 | 69 | 100 | 109 | 97 | 100 | 122 | 99 | 111
